# Bioassay records: PubChem, Broad Institute
# aSyn UTR act: Activators working through SNCA 5'UTR binding (MLPCN); alpha-synuclein 5'UTR reporter, activators screen; activity score, % (tested at 7.5 µM), hits read low; actives 7.1% (n = 300,000); AID 1814; in the data active = activity score below about -60%
# The depositor's hits bear a star. Only a sample is shown.
SMILES,aSyn UTR act
Clc1cc(Cl)c2nc(N3CCOCC3)sc2c1,-156.3*
Cc1cccc(N2CCN(C(=O)c3ccc(CS(=O)(=O)c4ccccc4C)o3)CC2C)c1 (centres undefined),96.9
COc1cccc2cc(C(=O)c3ccccc3)oc12,-131.6*
CCC(C(=O)Nc1ccc2c(c1)OCCO2)n1nnc2ccccc2c1=O (centres undefined),-133.3*
Cc1nc(-c2ccc(C(=O)Nc3ccccc3F)cc2)cs1,92.4
O=C(N/N=C/c1ccc(Cl)cc1)C1CC12CCC2 (centres undefined),-109.8*
Brc1ccccc1-c1nnc(SCc2nc3ccccc3s2)o1,-243.6*
CC(C)c1ccc(NC(=O)c2ccc(NS(C)(=O)=O)cc2)cc1,-75.8*
O=C(NCCc1ccccc1)c1ccc2c(c1)OCCCO2,107.1
Cn1c(C(=O)N2COCC2(C)C)cc2c(=O)n3ccccc3nc21,-80.9*
CCc1c(C(=O)Nc2ccc(C)c(C)c2)[nH]c(C)c1C(C)=O,-146.4*
c1ccc2oc(-c3ccc4nc[nH]c4c3)nc2c1,-135.1*
Nc1nc2ccc(NC(=O)c3ccco3)cc2s1,-116.0*
CCN1CCN(c2cc(C)c3cc(NC(=O)c4ccc(C)c(C)c4)ccc3n2)CC1,16.8
CCC(=O)NC(=S)Nc1ccc(N2CCOCC2)cc1,-81.8*
Cc1ccccc1COc1ccc(/C=N/NC(=O)c2nnn(-c3nonc3N)c2CN2CCC(C)CC2)cc1,-77.7*
c1ccc(-c2nc(-c3cccnc3)n[nH]2)cc1,-85.4*
COc1ccc(OC)c(Cc2nnc(CCC(=O)NC3CCCCCCC3)o2)c1,-118.2*
Cc1ccc(-c2nc3ccccc3o2)cc1NC(=S)NC(=O)c1cc2ccccc2o1,-111.3*
C/C(=N\OC(=O)c1ccc(Cl)cc1)c1sc(-c2ccccc2)nc1C,-123.8*
COc1ccc(NC(=S)N/C(=N/CS(=O)(=O)c2ccccc2)c2ccccc2)cc1,-89.5*
O=C(Cc1cccs1)Nc1ccc(-c2nc3ccccc3[nH]2)cc1,-263.4*
Clc1ccc(-n2ncc3c(N4CCCCCC4)ncnc32)cc1,77.9
Cc1n[nH]c(=O)n1-c1ccc(OCc2ccccc2)cc1,-90.8*
Nc1c(C(=O)c2ccccc2)oc2ccc(Br)cc12,-255.8*
SMILES,aSyn UTR act
COc1ccccc1NC(=O)c1cnc2n(c1=O)CCS2,-133.1*
Cc1ccc(C(=O)Nc2cccc(C(=O)N3CCOCC3)c2)cc1,-89.1*
Cc1ccc(/C=N/N2C(=O)c3ccccc3NC2c2ccc(C)cc2)cc1 (centres undefined),-83.7*
Cc1ccccc1Nc1n[nH]c(C)c1[N+](=O)[O-],-65.0*
CC(C)Oc1ccc(C(=O)Nc2ccc([N+](=O)[O-])cc2)cc1,-211.5*
CCN(CC)CCNc1ccnc2cc(Cl)ccc12,-61.7*
CCCc1ccc(-c2cc(C(=O)NN3CCOCC3)c3ccccc3n2)cc1,-93.0*
COc1c(OC(C)=O)ccc(/C=C/c2ccc3cccc(OC)c3n2)c1[N+](=O)[O-],-146.3*
Cc1ccc2oc(-c3ccc(C)c(NC(=O)Cc4cccs4)c3)nc2c1,-142.3*
Cc1cc(C)c2nc3sc(C(=O)N4CCOCC4)c(N)c3cc2c1,87.8
Cc1ccc(C(=O)Nc2ccccc2Cl)cc1,-128.7*
Cc1csc(NC(=O)c2cccs2)n1,-112.1*
N/C(=N/OC(=O)c1ccc(Cl)cc1)c1ncc([N+](=O)[O-])s1,-78.3*
CC(C)c1ccc(N(C(=O)c2csnn2)C(C(=O)NC(C)(C)C)c2ccncc2)cc1 (centres undefined),-158.4*
O=C(Nc1cccc(F)c1)c1ccc(-c2ccccc2Cl)o1,-172.6*
CCC(=O)C1CCCN(C(=O)CCc2nnc(-c3ccc(C(C)=O)s3)o2)C1 (centres undefined),-87.7*
O=C(N/N=C/c1cccs1)c1ccccn1,-79.2*
C/C(=N\Nc1nc(C(C)(C)C)cs1)c1ccccc1,-159.8*
CC(/C=N/NC(=O)Cc1cccs1)=C\c1ccccc1,-155.6*
CCOc1ccccc1NC(=O)c1cccc(NC(=O)c2ccco2)c1,-184.8*
COc1ccc(C2CC(c3ccc(OC)c(OC)c3)=NN2S(C)(=O)=O)cc1 (centres undefined),-169.5*
O=[N+]([O-])c1cccc(/C=C/c2nc3ccc([N+](=O)[O-])cc3[nH]2)c1,-151.6*
O=C(c1ccc(S(=O)(=O)c2cccc(Cl)c2)c([N+](=O)[O-])c1)N1CCN(c2ccccn2)CC1,-61.8*
O=c1[nH]c(N/N=C/c2ccccc2)nc2ccccc12,-211.8*
c1ccc2oc(C3=NNC(=NC4CC4)SC3)cc2c1,-134.8*
SMILES,aSyn UTR act
Cc1cccc(-c2cccc(NC(=O)C3CCCN(C(=O)c4csc(C)n4)C3)c2)c1 (centres undefined),-70.3*
O=C(N/N=C/c1ccccc1)c1ccco1,-107.4*
CCCC1(C)Nc2ccccc2-c2nc3ccccc3n21 (centres undefined),-95.7*
Cc1c(/N=C(\[O-])Nc2ccc(Br)cc2)sn[n+]1C,89.3
CCCCN(CC)CCNC(=O)c1cc2c(-c3ccccc3F)nn(C)c2s1,-74.8*
O=C(NCCCn1ccnc1)c1cc2ccccc2oc1=O,-65.0*
O=C(O)c1cc(N/N=C/C=C/c2ccccc2)ccc1Cl,-179.2*
Cc1ccc(C(=O)Nc2cc3ccccc3oc2=O)cc1,111.1
